# Results reported in ChEMBL document CHEMBL3988442, “University of Dundee, Small-Polar-MMV Screening Library” (2021).
# For some assays here: Results with a measured potency or affinity are listed apart.
# Tests used:
# Parameters in all cases: scale not given: direction of the effect not stated beside the values
# [1] = target: Protein translocase subunit SecA (Escherichia coli (strain K12)) (UniProt P10408); test: Assay to Identify E. coli SecA ATPase Inhibitors; format: functional; details: 30 µM
# [2] = target: T1, Ubiquitin-activating enzyme e1, putative (Leishmania donovani (strain BPK282A1)) (UniProt E9BSI1); test: Leishmania donovani Ubiquitin Activating Enzyme (LdE1); format: functional; details: 30 µM
# T1 sequence (whole entry): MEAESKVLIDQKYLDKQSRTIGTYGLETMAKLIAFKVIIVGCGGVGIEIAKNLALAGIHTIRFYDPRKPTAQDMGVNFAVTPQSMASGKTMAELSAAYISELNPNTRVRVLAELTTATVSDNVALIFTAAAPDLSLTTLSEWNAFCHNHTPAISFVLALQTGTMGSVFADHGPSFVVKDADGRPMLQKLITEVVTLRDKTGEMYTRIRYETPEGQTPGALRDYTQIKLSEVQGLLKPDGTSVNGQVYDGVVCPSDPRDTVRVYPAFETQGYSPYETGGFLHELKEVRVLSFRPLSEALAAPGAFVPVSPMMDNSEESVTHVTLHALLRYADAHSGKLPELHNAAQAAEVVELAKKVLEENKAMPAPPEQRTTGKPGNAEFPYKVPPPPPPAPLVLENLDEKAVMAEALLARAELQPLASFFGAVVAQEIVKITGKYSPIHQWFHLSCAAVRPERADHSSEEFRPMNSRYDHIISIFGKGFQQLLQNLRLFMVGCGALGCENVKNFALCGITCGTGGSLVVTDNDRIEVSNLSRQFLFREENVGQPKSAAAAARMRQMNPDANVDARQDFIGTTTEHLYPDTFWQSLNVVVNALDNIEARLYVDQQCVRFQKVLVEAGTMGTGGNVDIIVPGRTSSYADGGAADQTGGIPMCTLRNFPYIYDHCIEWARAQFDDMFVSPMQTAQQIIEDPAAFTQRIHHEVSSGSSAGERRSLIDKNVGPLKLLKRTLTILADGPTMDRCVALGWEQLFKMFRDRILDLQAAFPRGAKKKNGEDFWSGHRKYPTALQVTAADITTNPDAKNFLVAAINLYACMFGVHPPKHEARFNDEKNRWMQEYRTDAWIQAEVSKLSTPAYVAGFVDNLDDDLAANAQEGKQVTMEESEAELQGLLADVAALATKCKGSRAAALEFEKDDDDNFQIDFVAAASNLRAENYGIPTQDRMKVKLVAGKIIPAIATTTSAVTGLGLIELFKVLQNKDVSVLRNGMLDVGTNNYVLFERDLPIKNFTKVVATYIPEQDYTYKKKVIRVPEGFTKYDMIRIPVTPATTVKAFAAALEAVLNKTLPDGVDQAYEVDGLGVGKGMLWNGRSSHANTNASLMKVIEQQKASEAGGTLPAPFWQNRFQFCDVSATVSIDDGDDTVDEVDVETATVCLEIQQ
# [3] = target: AMP-activated protein kinase, AMPK (Homo sapiens) (UniProt P54646+O43741+P54619+Q9UGJ0+Q9Y478+Q13131+Q9UGI9); test: AMP-dependent Kinase enzyme assay. An in vitro enzyme assay that detects ADP turnover that is directly proportional to AMPK activity. This uses naive AMPK that is activated during the assay with MK-8722; format: functional; details: 30 µM
# [4] = target: Sialic acid-binding Ig-like lectin 9 (Homo sapiens) (UniProt Q9Y336); test: Hs-Siglec9 ALPHAscreen SOP 20170721; details: 10 µM
# Trypanosoma cruzi = test: Trypanosoma cruzi phosphomannomutase and mannose-1-phosphate guanylyltransferase assay; format: functional; details: 10 µM
# [5] = target: T2, Arginase-2, mitochondrial (Homo sapiens) (UniProt P78540); test: in vitro enzyme assay to detect the production of urea directly proportional to the activity of Arginase II; format: functional; details: 33.3 µM; also: in the data most compounds retested in dose-response had high values
# T2 sequence (whole entry): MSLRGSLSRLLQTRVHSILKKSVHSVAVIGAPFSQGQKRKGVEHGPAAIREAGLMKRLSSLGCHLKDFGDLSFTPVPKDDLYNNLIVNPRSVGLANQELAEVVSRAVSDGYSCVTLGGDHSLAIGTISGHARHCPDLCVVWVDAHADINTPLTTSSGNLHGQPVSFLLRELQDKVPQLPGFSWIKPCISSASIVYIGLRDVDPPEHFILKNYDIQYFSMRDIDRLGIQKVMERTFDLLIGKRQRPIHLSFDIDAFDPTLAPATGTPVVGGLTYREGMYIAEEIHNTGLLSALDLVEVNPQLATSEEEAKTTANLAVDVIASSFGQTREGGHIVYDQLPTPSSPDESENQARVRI
# [6] = target: T3, Proteasome subunit beta (Trypanosoma cruzi) (UniProt O96673); test: Trypanosoma cruzi proteasome chymotrypsin-like activity (TcProtChymo) assay.; also: in the data most compounds retested in dose-response had high values; format: functional; details: 9.37 µM
# T3 sequence (whole entry): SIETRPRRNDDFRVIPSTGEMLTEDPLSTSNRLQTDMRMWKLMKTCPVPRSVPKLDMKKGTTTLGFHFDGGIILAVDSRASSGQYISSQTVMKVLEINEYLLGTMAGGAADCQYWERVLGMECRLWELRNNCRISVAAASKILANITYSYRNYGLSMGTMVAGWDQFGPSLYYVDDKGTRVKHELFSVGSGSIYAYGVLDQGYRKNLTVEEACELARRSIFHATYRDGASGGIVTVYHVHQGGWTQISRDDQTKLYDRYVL
# Homo sapiens = organism: Homo sapiens; test: To identify inhibition of the IFN signalling (Jak-Stat) pathway via expression of an eGFP reporter gene under the control of an IFN-stimulated response element (ISRE) containing MxA promoter.; format: functional; details: 30 µM
# [7] = target: T4, Tyrosyl-tRNA synthetase, putative (Trypanosoma cruzi (strain CL Brener)) (UniProt Q4DSP6); test: Trypanosoma cruzi tyrosyl tRNA synthetase (TcYRS) _High Tyrosine SOP; format: functional; details: 30 µM; also: in the data most compounds retested in dose-response had high values
# T4 sequence (whole entry): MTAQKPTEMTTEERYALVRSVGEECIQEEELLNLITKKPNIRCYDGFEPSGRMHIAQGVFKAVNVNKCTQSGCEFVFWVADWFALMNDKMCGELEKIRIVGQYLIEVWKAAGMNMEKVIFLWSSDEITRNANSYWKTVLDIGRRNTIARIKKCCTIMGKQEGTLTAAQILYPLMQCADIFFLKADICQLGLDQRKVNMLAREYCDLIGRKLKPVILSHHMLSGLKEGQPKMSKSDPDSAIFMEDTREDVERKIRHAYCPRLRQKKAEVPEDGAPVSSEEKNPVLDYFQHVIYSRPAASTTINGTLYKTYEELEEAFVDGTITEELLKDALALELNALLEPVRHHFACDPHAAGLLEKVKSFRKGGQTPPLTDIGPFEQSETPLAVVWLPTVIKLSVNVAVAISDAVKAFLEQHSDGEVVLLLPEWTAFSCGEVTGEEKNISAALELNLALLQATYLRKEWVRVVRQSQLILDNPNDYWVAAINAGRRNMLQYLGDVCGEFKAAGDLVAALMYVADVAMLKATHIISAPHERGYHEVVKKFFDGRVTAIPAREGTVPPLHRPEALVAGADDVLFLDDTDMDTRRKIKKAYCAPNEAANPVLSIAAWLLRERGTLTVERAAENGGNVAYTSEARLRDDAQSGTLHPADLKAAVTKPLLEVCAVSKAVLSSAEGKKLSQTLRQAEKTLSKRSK
# [8] = target: T4, Tyrosyl-tRNA synthetase, putative (Trypanosoma cruzi (strain CL Brener)); test: Trypanosoma cruzi tyrosyl tRNA synthetase (TcYRS) SOP; format: functional; details: 30 µM
# [9] = target: Chromo domain-containing protein 1 (Saccharomyces cerevisiae (strain ATCC 204508 / S288c) (Baker's yeast)) (UniProt P32657); test: ScCHD-1 Enzyme Inhibition Assay; format: functional; details: 30 µM; also: in the data most compounds retested in dose-response had high values
# Chromo domain-containing protein 1 (Saccharomyces cerevisiae (strain ATCC 204508 / S288c) (Baker's yeast)), sequence (P32657 whole entry, the tested form may be a part): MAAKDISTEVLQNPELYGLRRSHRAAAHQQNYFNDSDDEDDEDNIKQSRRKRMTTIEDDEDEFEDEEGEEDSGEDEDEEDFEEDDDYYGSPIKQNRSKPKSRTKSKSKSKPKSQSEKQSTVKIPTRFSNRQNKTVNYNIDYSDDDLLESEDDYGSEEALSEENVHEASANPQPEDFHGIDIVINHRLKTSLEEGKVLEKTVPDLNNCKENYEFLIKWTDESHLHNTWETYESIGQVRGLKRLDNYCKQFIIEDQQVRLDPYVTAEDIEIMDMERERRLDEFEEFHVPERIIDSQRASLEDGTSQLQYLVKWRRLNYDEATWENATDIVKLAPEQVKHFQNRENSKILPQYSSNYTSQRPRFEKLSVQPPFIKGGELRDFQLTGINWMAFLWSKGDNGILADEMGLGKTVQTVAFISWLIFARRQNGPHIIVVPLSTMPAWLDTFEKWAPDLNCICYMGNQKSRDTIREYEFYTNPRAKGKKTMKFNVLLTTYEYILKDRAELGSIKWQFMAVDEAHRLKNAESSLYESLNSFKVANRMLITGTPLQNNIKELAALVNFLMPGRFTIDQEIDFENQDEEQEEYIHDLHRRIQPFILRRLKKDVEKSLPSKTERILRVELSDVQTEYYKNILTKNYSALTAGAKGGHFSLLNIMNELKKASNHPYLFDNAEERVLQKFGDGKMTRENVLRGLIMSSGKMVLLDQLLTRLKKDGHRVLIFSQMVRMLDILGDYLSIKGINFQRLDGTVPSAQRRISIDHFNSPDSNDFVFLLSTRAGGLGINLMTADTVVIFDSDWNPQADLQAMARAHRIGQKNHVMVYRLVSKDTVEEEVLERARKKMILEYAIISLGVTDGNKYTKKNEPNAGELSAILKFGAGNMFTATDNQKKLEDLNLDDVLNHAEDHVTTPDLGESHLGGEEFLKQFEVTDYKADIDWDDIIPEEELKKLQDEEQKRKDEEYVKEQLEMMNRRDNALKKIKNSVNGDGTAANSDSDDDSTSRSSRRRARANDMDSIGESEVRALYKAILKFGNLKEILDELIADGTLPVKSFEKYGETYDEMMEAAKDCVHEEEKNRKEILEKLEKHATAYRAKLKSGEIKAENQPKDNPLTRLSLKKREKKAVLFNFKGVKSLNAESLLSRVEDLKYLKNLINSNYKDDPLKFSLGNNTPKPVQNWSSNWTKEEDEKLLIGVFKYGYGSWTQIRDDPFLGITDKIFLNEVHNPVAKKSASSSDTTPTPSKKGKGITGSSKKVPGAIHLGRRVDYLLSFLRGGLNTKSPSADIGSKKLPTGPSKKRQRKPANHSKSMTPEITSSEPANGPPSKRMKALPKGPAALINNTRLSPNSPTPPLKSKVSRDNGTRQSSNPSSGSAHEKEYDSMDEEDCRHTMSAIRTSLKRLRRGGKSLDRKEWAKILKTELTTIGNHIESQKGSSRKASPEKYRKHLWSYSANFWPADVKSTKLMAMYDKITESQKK
# Sialic acid-binding Ig-like lectin 9 (Homo sapiens), sequence (Q9Y336 whole entry): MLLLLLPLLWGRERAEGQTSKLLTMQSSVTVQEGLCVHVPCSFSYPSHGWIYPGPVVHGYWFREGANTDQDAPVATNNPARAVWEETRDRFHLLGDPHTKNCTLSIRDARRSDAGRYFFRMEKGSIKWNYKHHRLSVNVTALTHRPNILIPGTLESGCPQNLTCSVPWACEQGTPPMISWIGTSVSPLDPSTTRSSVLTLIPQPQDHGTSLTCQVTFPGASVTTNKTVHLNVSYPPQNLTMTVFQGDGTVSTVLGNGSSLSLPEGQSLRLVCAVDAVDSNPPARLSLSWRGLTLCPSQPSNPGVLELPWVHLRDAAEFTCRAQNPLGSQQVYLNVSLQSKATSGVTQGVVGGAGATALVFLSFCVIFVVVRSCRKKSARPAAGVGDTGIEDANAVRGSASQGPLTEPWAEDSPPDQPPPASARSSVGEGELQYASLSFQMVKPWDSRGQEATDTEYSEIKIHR
# Protein translocase subunit SecA (Escherichia coli (strain K12)), sequence (P10408 whole entry): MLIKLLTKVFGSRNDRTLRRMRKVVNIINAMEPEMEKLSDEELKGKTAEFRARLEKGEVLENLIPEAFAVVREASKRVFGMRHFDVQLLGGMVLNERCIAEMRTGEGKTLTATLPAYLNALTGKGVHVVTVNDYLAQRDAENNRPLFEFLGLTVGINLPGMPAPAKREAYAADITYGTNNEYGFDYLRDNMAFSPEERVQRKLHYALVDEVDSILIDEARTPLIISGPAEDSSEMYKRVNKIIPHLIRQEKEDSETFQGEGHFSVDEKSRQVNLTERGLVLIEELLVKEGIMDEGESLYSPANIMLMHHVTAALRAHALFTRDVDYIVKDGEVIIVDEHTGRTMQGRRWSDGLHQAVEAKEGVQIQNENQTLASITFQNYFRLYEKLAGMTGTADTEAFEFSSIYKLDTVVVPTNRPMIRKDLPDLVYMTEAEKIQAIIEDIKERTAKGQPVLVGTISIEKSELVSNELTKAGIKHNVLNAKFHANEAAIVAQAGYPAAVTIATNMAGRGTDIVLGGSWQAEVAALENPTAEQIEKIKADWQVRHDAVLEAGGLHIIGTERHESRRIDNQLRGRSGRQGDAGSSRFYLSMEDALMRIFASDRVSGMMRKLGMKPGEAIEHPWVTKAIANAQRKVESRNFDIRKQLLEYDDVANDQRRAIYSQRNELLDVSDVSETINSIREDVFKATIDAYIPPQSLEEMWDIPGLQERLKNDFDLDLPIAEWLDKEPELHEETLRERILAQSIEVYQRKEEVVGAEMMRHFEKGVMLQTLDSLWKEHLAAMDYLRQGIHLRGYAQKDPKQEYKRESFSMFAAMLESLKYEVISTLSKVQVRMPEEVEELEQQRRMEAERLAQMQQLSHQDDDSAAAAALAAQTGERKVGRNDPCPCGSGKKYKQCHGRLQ
Compound,Percent Effect [1] [%],Percent Effect [2] [%],Percent Effect [3] [%],Percent Effect [4] [%],Percent Effect (Trypanosoma cruzi) [%],Percent Effect [5] [%],Percent Effect [6] [%],Percent Effect (Homo sapiens) [%],Percent Effect [7] [%],Percent Effect [8] [%],Percent Effect [9] [%]
Fc1ccc(CN2CCC(c3nccnc3-n3ccnc3)CC2)cc1,-8.16,17.6,8.26,0.663,3.75,-3.02,12.5,17.9,3.23,3.9,-17.3
CC(=O)N1[C@H](Cn2cncn2)C[C@@H]2CN(c3ccc(C)nn3)CC[C@@H]21,-0.849,2.6,1.33,0.483,3.83,0,9.98,-9.62,-1.07,1.24,-3.45
O=C(c1ccncn1)N1CCO[C@H]2[C@@H](OCc3cccnc3)CC[C@@H]21,-1.55,8,-0.169,5.8,-3.48,-23.8,8.72,2.92,-6.25,7.5,-6.65
CS(=O)(=O)CC(=O)N1C[C@H]2CCC[C@@]2(COCc2ccccn2)C1,-1.45,2.7,-3.2,0.525,-0.88,11.2,26,-5.57,0,17.9,0.642
Cc1ccsc1CNc1cc(N2CCCC2CO)ncn1 (configuration not stated),-9.04,11.4,-19.2,6.66,1.33,-1.07,8.23,12.1,0,17.7,-31
CS(=O)(=O)N1CCCCCC1C1CCN(c2ncccn2)CC1 (configuration not stated),-4.78,2.63,2.07,1.83,-4.13,-1.92,2.17,24.7,1.47,7.32,0.0825
O=C(N1CCCCC1)N1CCN(CC(O)c2ccc(F)cc2)CC1 (configuration not stated),-0.539,13.2,-0.12,5.2,-4.51,4.21,4.84,20.8,8.33,17.1,-5.09
O=C(CCN1CCCC1c1cccs1)N1CCc2sccc2C1 (configuration not stated),0.699,-29.7,-9.71,3.83,-1.6,-18,3.96,5.67,3.45,-11.1,2.06
FC(F)(F)C1CCCn2c(CNCc3ccsc3)nnc21 (configuration not stated),-2.76,2.67,-9.01,4.99,2.63,1.56,20.2,-14.2,9.29,18.5,-3.87
CC(=O)N1CCCCC1c1cc(CO)[nH]n1 (configuration not stated),-1.55,1.35,7,5.31,1.78,2.09,12.3,10.5,3.23,6.49,9.52
Cc1ccc(N2CC3(CCN(c4nccs4)C3)C2)nn1,0.227,2.74,1.72,6.68,-0.794,0.798,14,0.564,5.21,11.1,0.982
CC(C)n1ccnc1C1CCCN(c2ccccn2)C1 (configuration not stated),-4.71,5.33,-0.644,4,-2.43,0,18.7,15.1,3.83,11.1,-7.89
CCO[C@@H]1CO[C@@]2(CCCN(Cc3scnc3C)C2)C1,-2.88,0,-3.01,9.05,7.14,-5.19,9.85,3.99,-4.17,3.7,-0.793
Cc1ccc(C(=O)N(C)Cc2cscn2)c(=O)[nH]1,-6.94,15.8,-3.33,3.04,2.24,1.18,4.31,1.38,4.25,2.6,-6.33
COCC(=O)NCc1cc(=O)n2c(n1)CN(CC1CCOC1)CCC2 (configuration not stated),0.158,13.5,2.63,-10.2,0.0978,-2.23,8.12,8.83,-1.08,12.8,-2.53
c1coc(CN2C[C@H](OCC3CCOCC3)[C@H]3COC[C@H]32)c1,-3.71,8.11,6.46,-3.04,-3.23,-0.955,15.3,13.1,0,12.8,1.07
Cc1ccc(NC(=O)NCCCc2n[nH]c(N)c2C#N)cc1,-1.33,15.2,3.73,-1.97,-3.12,1.9,13.5,13.3,5.42,11.4,-3.94
CNC(=O)[C@H]1C[C@@H]2CN(C(=O)c3ccco3)C[C@@H]2N1S(C)(=O)=O,-2.51,13.3,-0.761,-3.21,3.48,90.5,12.7,-4.85,6.25,17.5,-6.67
CC(O)CN1CCN(C(=O)c2ccc(Cn3cccn3)cc2)CC1 (configuration not stated),-4.02,18.9,-8.57,7.3,7.08,-9.22,6.67,3.34,7.39,25.9,-12.3
O=C(Nc1ccc(CCN2CCC(O)CC2)cc1)C1CCOCC1,-1.94,2.7,-6.78,11.5,4.18,-1.66,1.98,3.22,5.94,11,-3.93
CCc1c(C)nc2n(c1=O)CC(C(=O)Nc1nccs1)CS2 (configuration not stated),-7.87,13,-4.33,-3.77,5.62,5.81,7.31,4.32,3.17,14.1,-7.44
CO[C@H]1CN(C(=O)c2ccccn2)[C@@H]2CCCO[C@H]12,-0.127,-2.7,2.92,0.754,-2.25,1.59,17.5,0.992,0,5.13,3.83
